Data as given in the supplement of paper PMC10105736.
Unmarked numbers belong to inactive results.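 How the source made its calls: active = MAPPIT score above the 99th percentile of random reference set scores in the same batch; inactive = at or below it.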

Tests used:
Assay in all cases: MAPPIT interaction score (arbitrary units); higher = stronger binary interaction signal, active = hit call of the paper
MAPk-Ak2 = details: MAPPIT configuration: N-N; pair source set: Curagen_high_conf
MED8 = biological target: MED8
MED15 = details: MAPPIT configuration: N-N; pair source set: Finley_Y2H
Lmpt = details: MAPPIT configuration: N-N; pair source set: Curagen_low_conf
Pen = details: MAPPIT configuration: N-N; pair source set: Finley_Y2H
lwr = details: MAPPIT configuration: N-N; pair source set: screen_1
Mettl14 = details: MAPPIT configuration: N-N; pair source set: DPIM
Rnmt = details: MAPPIT configuration: N-N; pair source set: DPIM
Mpcp2 = details: MAPPIT configuration: N-N; pair source set: Lit-BS-16
mod(mdg4) = details: MAPPIT configuration: N-N; pair source set: Lit-BS-16
MESK2 = details: MAPPIT configuration: N-N; pair source set: DPIM
Mkk4 = details: MAPPIT configuration: N-N; pair source set: DPIM
Orai = details: MAPPIT configuration: N-N; pair source set: DPIM
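Further: HEK293T cells with Epo stimulation, STAT-responsive firefly luciferase reporter, fold induction versus unstimulated cells divided by the larger fold induction of two negative controls lacking either bait or prey.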

B1: p38b (protein)
chain: MSRKMAKFYKLDINRTEWEIPETYQNLQPVGQGAYGQVCKAVVRGTSTKVAIKKLARPFQSAVHAKRTYRELRLLKHMDHENVIGLLDVFHPGQPADSLDQFQQVYMVTHLMDADLNNIIRTQKLSDDHVQFLVYQILRGLKYIHSAGVIHRDLKPSNIAVNEDCELRILDFGLARPAESEMTGYVATRWYRAPEIMLNWMHYNQTADIWSVGCIMAELLTGRTLFPGTDHIHQLNLIMEVLGTPADEFMSRISSESARNYIRSLPVMPRRNFRDIFRGANPLAIDLLEKMLELDADKRITAEQALAHPYMEKYHDPTDEQTAALYDQSFEENELPVEKWREMVFSEVTAFKPTAAFAELLPKEQ
- MAPPIT interaction score (MAPk-Ak2): 1.93

B2: Trmt112 (protein)
chain: MKLSTYNFLTSVAIKGVKVGFPLKLTINKKEVVESEFNPTFVERILPKLDWSAVYGAAQVAELTEDIPAVQPENIVENELLLQKLHHLLFEIDVLEGQLECPETGRVFPISDGIPNMLLNEDEV
- MAPPIT interaction score (MED8; MAPPIT configuration: N-C, pair source set: screen_4): 0.923
- MAPPIT interaction score (MED8; MAPPIT configuration: N-N, pair source set: Finley_Y2H): 1.99

B3: grp (protein)
chain: MAATLTEAGTGPAATREFVEGWTLAQTLGEGAYGEVKLLINRQTGEAVAMKMVDLKKHPDAANSVRKEVCIQKMLQDKHILRFFGKRSQGSVEYIFLEYAAGGELFDRIEPDVGMPQHEAQRYFTQLLSGLNYLHQRGIAHRDLKPENLLLDEHDNVKISDFGMATMFRCKGKERLLDKRCGTLPYVAPEVLQKAYHAQPADLWSCGVILVTMLAGELPWDQPSTNCTEFTNWRDNDHWQLQTPWSKLDTLAISLLRKLLATSPGTRLTLEKTLDHKWCNMQFADNERSYDLVDSAAALEICSPKAKRQRLQSSAHLSNGLDDSISRNYCSQPMPTMRSDDDFNVRLGSGRSKEDGGDRQTLAQEARLSYSFSQPALLDDLLLATQMNQTQNASQNYFQRLVRRMTRFFVTTRWDDTIKRLVGTIERLGGYTCKFGDDGVVTVSTVDRNKLRLVFKAHIIEMDGKILVDCRLSKGCGLEFKRRFIKIKNALEDIVLKGPTTWPIAIATNSVP
- MAPPIT interaction score (MED15): 2.02

B4: prod (protein)
chain: MEKVEAVTVSNVDPYRRILNKVVSQLLLDKGAGQASNHSLETLTQMLQALIWEIGNSAHNYCELSGRTMPTVGDVSLALINMGISISNLDPYMRKETHVPIPLPPQQTQQRPLSLLQAGIKAPHPHYVPSYFPPMPDPHAYIRTPTHKQPVTEYEAIREKAACQKRDIEKALTKFLCKTTETNNLFPTEDNMFPLIACKPAFPPYAAALNPTDQVFDFEELEYHYLVANRTEDEPSKDDGEEGDSENEEMDGDKSKEEKPELDIKPNSNTNKAILENPNIDNPYLRAATLPKRSKNCPTPGTMPSRSLATTAPTIRTPSTLEITKTNL
- MAPPIT interaction score (Lmpt): 2.19
- MAPPIT interaction score (Pen): 0.326
- MAPPIT interaction score (lwr): -0.147

B5: Hsp23 (protein)
chain: MANIPLLLSLADDLGRMSMVPFYEPYYCQRQRNPYLALVGPMEQQLRQLEKQVGASSGSSGAVSKIGKDGFQVCMDVSHFKPSELVVKVQDNSVLVEGNHEEREDDHGFITRHFVRRYALPPGYEADKVASTLSSDGVLTIKVPKPPAIEDKGNERIVQIQQVGPAHLNVKENPKEAVEQDNGNDK
- MAPPIT interaction score (Mettl14): 1.35
- MAPPIT interaction score (Rnmt): 1.27

B6: 4E-T (protein)
chain: MDTSKISARYSKVDLLALRYEGKSRQRPQCSTRLELQTLGFWKINLNTAALTVSSAYSNQNKNRLSPEADNSSLICSNSSSISSRRAMRNRERANNYYQRFVPTDSLLISGEDKDKDALSHGQPYKLNIIDHRSISSSHLMPAFAKRRFVISKGSNSEESNEGINTCASKGKAASSPSRKGSELDTAETCLNFVQPDHDQCMSSSPTFSTSRQERRIGSGRLLPRSDNWDYKNEKTVEASIENEKETSPNGSGSTSSLNQHNQSQHRSRTFSGRLVERVPEVTDRRFQYDSKKSFDRQGINNRRISGKEPFSTQSRSKRGNSYLIHEEPEWFSAGPKSQLETIDLHGFEDLEKNEERSVTEDKNNQIQQLDKNLDAQASKDEASMRNSNDSLNFREVIPSDEKKHTDENVVTSIQNSTDLGHPNKNKPIQMQPSQNPESEFNFDAFLNMHPLDNSVLSNDETGKSDSKGTSRFSRWFRQKEAANNNEFPGFRESHAQEKRGIPSVKDLEAQMIKVDMRTDLINPIAGSLCQTVQMEKPIARDTEAFKKLLQQLGSQARQHHPCNDDCRTINLSNIANHVHLESKLHQKINDGHLQQPELSVNVPTMPTSSHVFLQKRLEIQHLIQRLHCGDVSHDFLEKELDNPSTPAATKDVIATVLNEYSHSKRNPVVTGDPNIFTQQSFLQPQSVHQHYSQELHSQNTANHTINQLISHGNSPTPLAFTPTSVLRKMTADKDTQSPSTYCQNPQYHVHQQNAKQVGTRENVLEPQLTATMAVQPRMILGGGNFAIGQNNQHLSPNMSQSRNQQVLKWTSGNMQMVHGKTFGRPILKGGLNSMPHSNSALPFTAHKIEMQPIHQPHLQQQQHRFKAVQSVESNLNTESVHQNITSPVGWHQLYMQHQQQHHHTRQQLSQRVIYGEMHRQSNPQMSPPVPGFSDSSDSGNVIKANSLTSPSYQRDERISSPTNQLAQWFSPELLAKASAGKLPLLNVNQALSLEEFERSIQHSSGVVHN
- MAPPIT interaction score (Mpcp2): 0.135
- MAPPIT interaction score (mod(mdg4)): -0.246

B7: SdhB (protein)
chain: MLATEARQILSRVGSLVARNQMRAISNGTAQLEQQAQPKEAQEPQIKKFEIYRWNPDNAGEKPYMQTYEVDLRECGPMVLDALIKIKNEMDPTLTFRRSCREGICGSCAMNIGGTNTLACISKIDINTSKSLKVYPLPHMYVVRDLVPDMNNFYEQYRNIQPWLQRKNEAGEKKGKAQYLQSVEDRSKLDGLYECILCACCSTSCPSYWWNAEKYLGPAVLMQAYRWIIDSRDENSAERLNKLKDPFSVYRCHTIMNCTRTCPKGLNPGRAIAEIKKLLSGLASKPAPKLETAALHK
- MAPPIT interaction score (MESK2): 0.135

B8: porin (protein)
chain: MAPPSYSDLGKQARDIFSKGYNFGLWKLDLKTKTSSGIEFNTAGHSNQESGKVFGSLETKYKVKDYGLTLTEKWNTDNTLFTEVAVQDQLLEGLKLSLEGNFAPQSGNKNGKFKVAYGHENVKADSDVNIDLKGPLINASAVLGYQGWLAGYQTAFDTQQSKLTTNNFALGYTTKDFVLHTAVNDGQEFSGSIFQRTSDKLDVGVQLSWASGTSNTKFAIGAKYQLDDDASVRAKVNNASQVGLGYQQKLRDGVTLTLSTLVDGKNFNAGGHKIGVGLELEA
- MAPPIT interaction score (Mkk4): 1.64
- MAPPIT interaction score (Orai): 1.31
